PubChem BioAssay (Tox21)
Unmarked numbers belong to inactive results. Results filed as inconclusive are left out. A call without a number means that no potency is given here. The source made the active and inactive calls. Unless noted, the call rests on the fitted dose curve; in most records, active means well fitted curve in the direction sought with a large enough effect in the repeat runs; inconclusive means weak or mixed curves; inactive means no such curve, though single readings can be large; an effect the other way counts as inactive or inconclusive.

Experiments:
[1] = qHTS assay to identify small molecule antagonists of the estrogen related receptor (ERR) signaling pathway from Tox21 library - cell viability counter screen (AID 1224834); further: nearly all actives have a fitted effect of over 30% in size
How it was run: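 Counter screen run in ERR cells (2,000 cells/well): cells pre-incubated 6 h, then treated with compounds for 17.5 h at 37 C. Fluorescence was read 30 min after CellTiter-Fluor addition.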

[2] = target: Luciferin 4-monooxygenase (Photinus pyralis) (UniProt P08659); experiment: qHTS assay to identify small molecule inhibitors of firefly luciferase (AID 1224835); further: nearly all actives have a fitted effect of over 25% in size; further: potency means the concentration at half of the fitted maximal effect
How it was run: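 Quantitative HTS format; KM concentrations of both substrates. Purified P. pyralis FLuc activity quantified from luminescence images.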

[3] = qHTS assay to identify small molecule agonists of the constitutive androstane receptor (CAR) signaling pathway - cell viability counter screen (AID 1224836); further: series mostly up to about 92 µM; nearly all actives have a fitted effect of over 45% in size
How it was run: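 HepG2-CYP2B6-hCAR, 2500 cells/well, 4 h pre-incubation; cpd 15 conc + PK11195 0.75 uM final; 23 h, 37 C/5% CO2; CellTiter-Fluor, fluorescence.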

[4] = qHTS assay to identify small molecule antagonists of the constitutive androstane receptor (CAR) signaling pathway - cell viability counter screen (AID 1224837); further: series mostly up to about 92 µM; nearly all actives have a fitted effect of over 45% in size
How it was run: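 CITCO at 50 nM final was added alongside compounds (15 concentrations) to double-stable hCAR/CYP2B6-2.2kb HepG2 cells. Following 23 hr at 37 C, cell viability was quantified by CellTiter-Fluor fluorescence intensity.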

[5] = target: Nuclear receptor subfamily 1 group I member 3 (Homo sapiens) (UniProt Q14994); experiment: qHTS assay to identify small molecule antagonists of the constitutive androstane receptor (CAR) signaling pathway (AID 1224838); further: nearly all actives have a fitted effect of over 40% in size
How it was run: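 Inhibition of CITCO-driven (50 nM final) CYP2B6 reporter expression is measured in HepG2 cells stably carrying hCAR. Fifteen compound concentrations are applied for 24 h at 37 C, followed by luciferase luminescence.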

[6] = qHTS assay to identify small molecule antagonists of the estrogen related receptor signaling pathway with the pleiotropic PPARgamma coactivator (PGC) from Tox21 10K library - cell viability counter screen (AID 1224840; active means well fitted cell-killing curve with a large enough effect in the repeat runs, not every such curve was filed as active; further: nearly all actives have a fitted effect of over 40% in size)
How it was run: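 Readout: fluorescence intensity from CellTiter-Fluor after 30 min at 37 C/5% CO2. Preceded by 17.5 h treatment of PGC/ERR cells with DMSO-dissolved compounds, added 6 h post-seeding.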

[7] = qHTS assay to identify small molecule agonists of the hypoxia (HIF-1) signaling pathway - cell viability counter screen (AID 1224844; calls by dose curve; further: nearly all actives have a fitted effect of over 50% in size)
How it was run: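 In this counter screen, HRE-bla ME-180 cell viability after 17 hrs of compound exposure at 37C was read by CellTiter-Glo luminescence, multiplexed with the beta-lactamase reporter measurement.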

[8] = qHTS assay to identify small molecule agonists of H2AX (AID 1224845; active means well fitted activation curve with a large enough effect in the signal ratio in the repeat runs, not every such curve was filed as active; the % refers to the signal ratio)
How it was run: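 Wild-type CHO-K1 cells plated overnight, then exposed 3 hr at 37C to compounds at 15 concentrations (0.76% DMSO). Lysed, then HTRF anti-pH2AX(S139)-cryptate/anti-H2AX-d2 detection after 24 hr at room temperature; emissions 665 and 620 nm.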

[9] = qHTS assay to identify small molecule agonists of the hypoxia (HIF-1) signaling pathway (AID 1224846; active means well fitted activation curve with a large enough effect in the signal ratio in the repeat runs, not every such curve was filed as active; the % refers to the signal ratio)
How it was run: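 ME-180 HRE-bla reporter cells; compounds in DMSO, 17 h at 37C; read-out beta-lactamase via CCF4-AM FRET.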

[10] = qHTS RealTime-Glo MT Cell Viability Assay in HepG2 cells - 24 hour (AID 1224867); further: nearly all actives have a fitted effect of over 50% in size
How it was run: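 Cells + NanoLuc/prosubstrate dispensed (600 cells/well) → 5 h at 37 C/5% CO2 → compounds in DMSO transferred → 40 h incubation at 37 C, luminescence read at 0, 8, 16, 24, 32, 40 h.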

[11] = qHTS RealTime-Glo MT Cell Viability Assay in HEK293 cells - 32 hour (AID 1224868); further: top concentration of the series differs between compounds; nearly all actives have a fitted effect of over 50% in size
How it was run: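 Tox21 10K qHTS, HEK293, 600 cells/well, RealTime-Glo reagent co-dispensed with cells; 5 h preincubation, compound by pintool, 37 C, luminescence at 0–40 h.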

[12] = A CellTox Green Cytotoxicity Assay to monitor cytotoxicity in HEK293 cells - 0 hour (AID 1224869); further: nearly all actives have a fitted effect of over 50% in size
How it was run: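 Real-time, in one plate: 600 HEK293 cells/well with dead-cell DNA dye, pinned compound after 5 h, 37 C incubation over 40 h; viable cells give no appreciable fluorescence.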

[13] = qHTS RealTime-Glo MT Cell Viability Assay in HepG2 cells - 40 hour (AID 1224870); further: nearly all actives have a fitted effect of over 50% in size
How it was run: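 HepG2 cells mixed with RealTime-Glo MT reagents (NanoLuc plus cell-permeant prosubstrate) were seeded at 600 cells/well, incubated 5 h at 37 C/5% CO2, then pinned with compounds in DMSO; nonlytic luminescence tracked viability during 40 h treatment.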

[14] = qHTS assay to identify small molecule antagonists of the estrogen related receptor signaling pathway with the pleiotropic PPARgamma coactivator (PGC) from Tox21 10K library (AID 1224841; call rule not given here)
How it was run: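 One-Glo luminescence, measured after half an hour at room temperature, quantified reporter output of PGC/ERR cells. These had been plated at 2,000 per well, incubated 6 h, dosed with compounds in DMSO, then kept 18 h at 37 C.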

[15] = qHTS assay to identify small molecule agonists of the estrogen related receptor signaling pathway with the pleiotropic PPARgamma coactivator (PGC) from Tox21 10K library (AID 1224842); further: nearly all actives have a fitted effect of over 15% in size
How it was run: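 PGC/ERR reporter cells (NTP line) were seeded 2,000 per well, rested 6 h at 37 C/5% CO2, then pin-dosed with compounds in DMSO for 18 h at 37 C; luciferase read by One-Glo luminescence after 30 min at room temperature.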

[16] = qHTS assay to identify small molecule agonists of H2AX - cell viability counter screen (AID 1224847; calls by dose curve; further: top concentration of the series differs between compounds; nearly all actives have a fitted effect of over 30% in size)
How it was run: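 Cells plated first: CHO-K1, 1000 per well in 10% FBS medium, incubated overnight at 37C. Then 15-point compound titration added (final DMSO 0.76%) for 3 hr. Finally CellTiter-Glo added and luminescence read.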

[17] = qHTS assay to identify small molecule antagonists of the estrogen related receptor (ERR) signaling pathway from Tox21 library (AID 1224848); further: nearly all actives have a fitted effect of over 50% in size
How it was run: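 Tox21 10K compounds in DMSO tested for ERR pathway antagonism in NTP's ERR cell line; 18 h, 37 C exposure; ONE-Glo luminescence.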

[18] = qHTS assay to identify small molecule agonists of the estrogen related receptor (ERR) signaling pathway from Tox21 library (AID 1224849; calls by dose curve; further: nearly all actives have a fitted effect of over 15% in size)
How it was run: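 Luciferase activity in ERR pathway reporter cells served as the agonist readout; exposure lasted 18 h at 37 C, with ONE-Glo detection after 30 min at room temperature.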

[19] = target: Thyrotropin receptor (Homo sapiens) (UniProt P16473); experiment: qHTS assay to identify small molecule agonists of the thyroid stimulating hormone receptor (TSHR) signaling pathway (AID 1224843; calls by dose curve; further: nearly all actives have a fitted effect of over 45% in size)
How it was run: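 Using 15 concentrations per compound in triplicate, cAMP production was monitored in TSHR-HEK293 cells after 30 min compound incubation at RT; HTRF reagents followed, with fluorescence intensity recorded after 1 h.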

Chain of Luciferin 4-monooxygenase (Photinus pyralis) (P08659 whole entry, looked up): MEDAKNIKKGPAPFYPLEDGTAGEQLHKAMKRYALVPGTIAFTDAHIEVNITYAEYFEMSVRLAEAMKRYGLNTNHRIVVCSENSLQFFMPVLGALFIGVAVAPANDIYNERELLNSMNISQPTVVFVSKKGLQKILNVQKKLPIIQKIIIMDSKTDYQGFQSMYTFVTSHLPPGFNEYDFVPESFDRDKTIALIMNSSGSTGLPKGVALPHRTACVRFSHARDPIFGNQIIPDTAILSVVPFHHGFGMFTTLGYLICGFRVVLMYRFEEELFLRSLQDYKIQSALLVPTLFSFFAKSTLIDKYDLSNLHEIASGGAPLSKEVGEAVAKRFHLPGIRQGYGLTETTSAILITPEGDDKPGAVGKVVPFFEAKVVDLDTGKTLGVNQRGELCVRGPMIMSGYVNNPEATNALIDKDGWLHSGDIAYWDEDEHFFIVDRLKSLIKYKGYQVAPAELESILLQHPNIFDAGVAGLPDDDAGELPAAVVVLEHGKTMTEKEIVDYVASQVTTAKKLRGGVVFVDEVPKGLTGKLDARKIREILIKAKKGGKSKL
Chain of Nuclear receptor subfamily 1 group I member 3 (Homo sapiens) (Q14994 whole entry, looked up): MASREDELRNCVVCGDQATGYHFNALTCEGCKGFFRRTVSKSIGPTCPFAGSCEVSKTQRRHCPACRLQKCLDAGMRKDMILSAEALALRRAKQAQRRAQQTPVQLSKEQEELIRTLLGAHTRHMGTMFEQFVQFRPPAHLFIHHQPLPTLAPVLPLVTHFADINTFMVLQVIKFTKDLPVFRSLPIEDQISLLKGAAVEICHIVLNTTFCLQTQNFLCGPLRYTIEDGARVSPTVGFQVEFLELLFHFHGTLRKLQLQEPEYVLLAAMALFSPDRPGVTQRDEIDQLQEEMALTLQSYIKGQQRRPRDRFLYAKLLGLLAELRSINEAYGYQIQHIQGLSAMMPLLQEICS
Chain of Thyrotropin receptor (Homo sapiens) (P16473 whole entry, looked up): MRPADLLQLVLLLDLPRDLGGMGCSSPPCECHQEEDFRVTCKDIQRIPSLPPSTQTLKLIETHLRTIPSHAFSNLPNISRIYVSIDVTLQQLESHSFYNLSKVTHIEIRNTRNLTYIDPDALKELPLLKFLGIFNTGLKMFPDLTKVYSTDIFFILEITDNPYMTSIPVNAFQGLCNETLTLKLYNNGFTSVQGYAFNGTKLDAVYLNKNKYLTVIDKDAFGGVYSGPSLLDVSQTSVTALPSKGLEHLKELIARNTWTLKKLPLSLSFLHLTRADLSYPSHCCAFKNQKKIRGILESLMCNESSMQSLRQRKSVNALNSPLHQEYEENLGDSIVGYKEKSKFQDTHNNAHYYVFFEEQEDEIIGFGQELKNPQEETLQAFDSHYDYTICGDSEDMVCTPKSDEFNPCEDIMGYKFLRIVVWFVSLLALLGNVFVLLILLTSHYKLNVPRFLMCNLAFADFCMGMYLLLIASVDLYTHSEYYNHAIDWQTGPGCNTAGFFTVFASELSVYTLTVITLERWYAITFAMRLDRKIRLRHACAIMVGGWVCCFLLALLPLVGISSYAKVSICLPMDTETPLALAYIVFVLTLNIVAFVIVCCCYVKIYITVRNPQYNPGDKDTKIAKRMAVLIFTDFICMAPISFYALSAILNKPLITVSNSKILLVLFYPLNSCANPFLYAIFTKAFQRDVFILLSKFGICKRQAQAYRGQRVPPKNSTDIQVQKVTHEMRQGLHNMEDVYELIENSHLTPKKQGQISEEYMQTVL

SMILES | Potency [1] | Potency [2] | outcome [3] | outcome [4] | Potency [5] | outcome [6] | Potency [7] | Potency [8] | outcome [9] | outcome [10] | Potency [11] | outcome [12] | Potency [13] | Potency [14] | Potency [15] | outcome [16] | Potency [17] | outcome [18] | Potency [19]
Cc1ccc(C(=O)c2ccccc2)cc1 | inactive | 31.7 µM (active) | inactive | inactive | inactive | inactive | inactive | inactive | inactive | inactive | inactive | inactive | inactive | – | – | – | – | – | –
CO[C@@]1(NC(=O)CSC[C@@H](N)C(=O)O)C(=O)N2C(C(=O)O)=C(CSc3nnnn3C)CS[C@@H]21 | inactive | inactive | inactive | inactive | – | inactive | inactive | – | inactive | inactive | inactive | inactive | inactive | inactive | inactive | inactive | inactive | inactive | –
Cc1ccc(-c2ncc(Cl)cc2-c2ccc(S(C)(=O)=O)cc2)cn1 | inactive | inactive | inactive | inactive | – | inactive | inactive | inactive | inactive | inactive | inactive | inactive | inactive | – | – | inactive | – | – | inactive
